Results on three compounds are retold here after PubChem BioAssay (NCATS).

A number with no mark means an inactive call. Results filed as inconclusive are left out. Some of the results follow. The source made the active and inactive calls. Unless noted, calls follow the shape of the dose curve; as a rule, active = well fitted curve in the direction sought with a large enough effect; inconclusive = small, poorly fitted or top-dose-only effect, or another doubt; inactive = no such curve, though single readings can be large; an effect the other way counts as inactive or inconclusive. Where only a bound is given, the exact number is not on record here.

In test [1] the target is Vitamin D3 receptor (Homo sapiens) (UniProt P11473). The test is described as follows: qHTS for Inhibitors of the vitamin D receptor (VDR): Hit Validation using a Beta-Lactamase Assay (AID 602202). Also: % is scaled to controls: 0 for no effect and ±100 for the full control effect. A digest of the protocol: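 Stably transfected HEK293 cells expressing VDR-GAL4 DNA-binding domain fusion with UAS-driven beta-lactamase reporter, activated by agonist LG190178; compounds incubated 18 h, then FRET beta-lactam substrate 2 h; cleaved substrate read at 447 nm emission.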
For orientation: qHTS replaces the single test concentration by a dilution series.

The nature of test [2]: qHTS for Inhibitors of the vitamin D receptor (VDR): Hit Validation using a Cytotoxicity Assay (AID 602204).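 Also: plate controls were DMSO for no effect and high-concentration cycloheximide for full effect; nearly all actives have a fitted effect of over 75% in size.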 In outline:
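Luminescence proportional to cellular ATP reports viability. Cells (20,000 per well) rested 4 h, were treated with compounds for 18 h, then incubated 30 min with detection reagent. Controls: cycloheximide (high) and DMSO.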

Test [3] has as its target Phosphoglycerate kinase, glycosomal (Trypanosoma brucei brucei) (UniProt P07378). The test is described as follows: qHTS for inhibitors of Phosphogylcerate Kinase: Hit Validation Screen (AID 686980). Also: potency is read from the fitted curve at half-maximal effect; nearly all actives have a fitted effect of over 65% in size. The settings on record: TbPGK coupled GAPDH assay, Kinase-Glo luminescence. A digest of the protocol:
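Recombinant glycosomal PGK reaction used 1,3-bisphosphoglycerate generated in-well by GAPDH (100nM final) in 100mM TEA pH 7.6, 5mM MgCl2, 0.01% Tween-20. After 60 minutes at room temperature, ATP was read by Kinase-Glo Plus luminescence end-point.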

Test [4] has as its target DNA polymerase iota (Homo sapiens) (UniProt Q9UNA4). In words: qHTS for Inhibitors of Polymerase Iota: Confirmatory Assay for Cherry-picked Compounds (AID 720496). Also: potency is read from the fitted curve at half-maximal effect. The settings on record: Pol iota primer extension, TAMRA/BHQ fluorescence. In outline:
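Extension of a quenched TAMRA-reporter/BHQ-2-template DNA substrate (50 nM) by 10 nM Pol iota after 15 min compound preincubation. Strand-displacement fluorescence (525/598 nm) was read kinetically at 0 and 10 min. Buffer-only wells served as negative control.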

For test [5], the target named is Bifunctional 3'-5' exonuclease/ATP-dependent helicase WRN (Homo sapiens) (UniProt Q14191). The test is described as follows: qHTS for Inhibitors of WRN Helicase: Confirmatory Assay for Cherry-picked Compounds. (AID 720497). Also: potency is read from the fitted curve at half-maximal effect; nearly all actives have a fitted effect of over 65% in size. The settings on record: WRN helicase DNA unwinding, fluorescence kinetic. A digest of the protocol: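 Kinetic fluorescence helicase read-out (525 nm excitation, 598 nm emission) on a forked duplex substrate at 100 nM with 2 mM ATP. Enzyme: 20 nM WRN, exposed to compound for 15 min at room temperature. Responses normalized to buffer-only and positive-control wells.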

Test [6] has as its target Flap endonuclease 1 (Homo sapiens) (UniProt P39748). In words: qHTS Assay for the Inhibitors of FEN1: Confirmatory Assay for Cherry-picked Compounds (AID 720498). Also: potency is read from the fitted curve at half-maximal effect; nearly all actives have a fitted effect of over 60% in size. The settings on record: FEN1 flap cleavage, TAMRA/BHQ2 fluorogenic DNA substrate. A digest of the protocol: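 Human FEN1 (10 nM reagent) was preincubated with compounds for 15 min at room temperature, then 50 nM final double-flap DNA substrate (5'-TAMRA flap, BHQ-2 quencher strand) was added. Fluorescence (ex 525/em 598 nm) was read at 0 and 15 min.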

The nature of test [7]: qHTS for Inhibitors of WRN Helicase: Thiazole Orange DNA Binding Counterscreen (AID 720499).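 Also: drop in dye fluorescence marks compound binding to DNA; potency is read from the fitted curve at half-maximal effect; nearly all actives have a fitted effect of over 60% in size.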 The settings on record: thiazole orange DNA binding displacement, fluorescence. A digest of the protocol:
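Mixture of 100 nM thiazole orange and 50 nM unlabeled DNA exposed to compound 15 min at room temperature. Dye displacement monitored by 480/530 nm fluorescence, identifying nonspecific DNA binders.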

The target of test [8] is DNA polymerase kappa (Homo sapiens) (UniProt Q9UBT6). In words: qHTS for Inhibitors of Polymerase Kappa: Confirmatory Assay for Cherry-picked Compounds (AID 720501). Also: potency is read from the fitted curve at half-maximal effect. The settings on record: purified Pol-kappa, fluorescent strand-displacement substrate. In outline:
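10 nM human Pol-kappa was preincubated with compound 15 min at room temperature, then 50 nM (final) primer/template substrate with TAMRA-labeled reporter strand and BHQ-2-labeled template added. Fluorescence (Ex 525, Em 598 nm) read at 0 and 10 min.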

The target of test [9] is DNA polymerase eta (Homo sapiens) (UniProt Q9Y253). The test is described as follows: qHTS for Inhibitors of Polymerase Eta: Confirmatory Assay for Cherry-picked Compounds (AID 720502). Also: potency is read from the fitted curve at half-maximal effect. The settings on record: Pol eta primer extension, TAMRA/BHQ fluorescence, 10 min. In outline:
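Human Pol eta (10 nM) was preincubated with compounds for 15 min at room temperature before adding 50 nM (final) DNA substrate: primer plus TAMRA reporter strand annealed to a BHQ-2-labeled template. Fluorescence (ex 525/em 598 nm) was read at 0 and 10 min.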

Test [10] has as its target RecQ-like DNA helicase BLM (Homo sapiens) (UniProt P54132). The test is described as follows: qHTS for Inhibitors of WRN Helicase: BLM Helicase Counterscreen for WRN Inhibitors (AID 720503). Also: potency is read from the fitted curve at half-maximal effect; nearly all actives have a fitted effect of over 60% in size. The settings on record: Recombinant BLM helicase DNA unwinding, red fluorescence. A digest of the protocol: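 Reactions were started with 100 nM DNA substrate and 2 mM ATP (final) after compound and 1 nM BLM stood 15 min at room temperature in Tris-HCl pH 8.0 buffer with NaCl, MgCl2, DTT and Tween-20. Two red-fluorescence reads 15 min apart were normalized against DMSO and no-enzyme wells.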

For test [11], the target named is Rap guanine nucleotide exchange factor 3 (Homo sapiens) (UniProt O95398). The test is described as follows: Confirmatory qHTS for antagonist of cAMP-regulated guanine nucleotide exchange factor 3 (EPAC1) (AID 1645880). Also: potency is read from the fitted curve at half-maximal effect; nearly all actives have a fitted effect of over 55% in size. A digest of the protocol:
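Released BODIPY-GDP fluoresces less than Rap1-bound BODIPY-GDP; the signal is followed at 480/540 nm at 5-min intervals over 30 min, after 5 min at room temperature. Reactions contain 100 nM EPAC1, 250 nM RAP1B-BODIPY-GDP and 50 uM GDP; results are normalized to ATA and DMSO.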

For test [12] the target is unchanged. In words: Confirmatory qHTS for agonist of cAMP-regulated guanine nucleotide exchange factor 3 (EPAC1) (AID 1645881).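 Also: EPAC1 catalysed release of BODIPY-GDP from Rap1B seen as fluorescence loss; 100% = effect of cAMP agonist control; nearly all actives have a fitted effect of over 75% in size.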
Test [13] addresses Rap guanine nucleotide exchange factor 4 (Homo sapiens) (UniProt Q8WZA2). The test is described as follows: Confirmatory qHTS for agonist of cAMP-regulated guanine nucleotide exchange factor 4 (EPAC2) (AID 1645884).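 Also: nucleotide exchange releases bodipy-GDP from Rap1 and this lowers its fluorescence; % is scaled to controls: 0 for no effect and ±100 for the full control effect; nearly all actives have a fitted effect of over 65% in size.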
Test [14] shares this target. The test is described as follows: Confirmatory qHTS for antagonist of cAMP-regulated guanine nucleotide exchange factor 4 (EPAC2) (AID 1645885). Also: % is scaled to controls: 0 for no effect and ±100 for the full control effect; nearly all actives have a fitted effect of over 25% in size.
The target of test [15] is Rap guanine nucleotide exchange factor 3 (Homo sapiens) (UniProt O95398). The test is described as follows: Counterscreen qHTS for antagonist of cAMP-regulated guanine nucleotide exchange factor 3 (EPAC1) (AID 1645888). Also: % of control where 0% means no effect. A digest of the protocol:
(§1)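 Rap1B–BODIPY-GDP (250 nM) with 50 uM GDP; compounds pin-transferred to 9.74 nM–152 uM final (activator) or from 7.32 nM upwards (inhibitor). Fluorescence Ex/Em 480/540 nm read at 5 and 30 min, then after adding cAMP or buffer, at room temperature.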
(Counterscreens check selectivity or assay interference.)

Test [16] has the same target. The test is described as follows: Counterscreen qHTS for agonist of cAMP-regulated guanine nucleotide exchange factor 3 (EPAC1) (AID 1645889). Also: % of control where 0% means no effect; nearly all actives have a fitted effect of over 40% in size. In outline:
as §1

Test [17] deals with Lysosomal acid glucosylceramidase (Homo sapiens) (UniProt P04062). In words: Glucocerebrosidase-p2 (AID 348; in the data active = potency below about 10 µM; also: potency is read from the fitted curve at half-maximal effect). The settings on record: purified GBA, blue fluorogenic substrate, 40 min. In outline:
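Normal human glucocerebrosidase (0.2 nM) with blue fluorogenic substrate (80 uM final) in citrate/phosphate pH 5.9 with 10mM sodium taurocholate, 0.01% tween-20; 40 min RT, NaOH/glycine stop; fluorescence Ex 365/Em 440; AC50 from a titration from 0.6 nM upwards.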

Test [18] can be described thus: AP1 Signaling Pathway (AID 357; active = well fitted curve in either direction with a large enough effect, not every such curve was filed as active; also: % is scaled to controls: 0 for no effect and ±100 for the full control effect). A digest of the protocol: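 ME-180 cells with beta-lactamase reporter under AP-1 response element, stimulated with EC50 EGF; compounds tested in titration series, 5 h at 37 °C. CCF4 substrate added 2.5 h at room temperature; 460/530 nm emission ratio gave %activity and AC50.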
Test [19] addresses Glucocorticoid receptor (Homo sapiens) (UniProt P04150). In words: GR-EFC Redistribution (AID 451; calls by dose curve; also: potency is read from the fitted curve at half-maximal effect). The settings on record: CHO-K1 GR-EFC translocation, beta-gal luminescence, 2 h. A digest of the protocol: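 CHO-K1 cells expressing nuclear EA and GR-ED fragments of b-gal; compounds titrated up to 46 uM final, 2 h at 37 C. GR nuclear translocation read as complemented b-gal luminescence after 1 h RT detection.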

For test [20], the target named is Mitogen-activated protein kinase 10 (Mus musculus) (UniProt Q61831). In words: JNK3 AlphaScreen Assay (AID 530; active = well fitted curve in either direction with a large enough effect, not every such curve was filed as active;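 also: kinase came from lysate of stimulated human HepG2 cells; signal reports phosphorylation of biotinylated GST-cJun 1-79 at Ser73 with 10 µM ATP; series mostly up to about 57 µM; % is scaled to controls: 0 for no effect and ±100 for the full control effect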). A digest of the protocol: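 HepG2 lysate (IL-1b/TNFa pre-activated) + biotin-GST-cJun 1-79 + anti-pSer73 cJun; cpd titration, 15 min RT; ATP 10 uM start; Tris pH 7.6, MgCl2, DTT, vanadate; beads in EDTA buffer; AlphaScreen.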
(Alpha assays give light when donor and acceptor beads are brought close together.)

Test [21] concerns the target 3',5'-cyclic-AMP phosphodiesterase 4B (Homo sapiens) (UniProt Q07343). The test is described as follows: qHTS Assay for Inhibitors of PDE-IV (AID 607; active = well fitted activation curve with a large enough effect in the main read-out, with a control signal flat, not every such curve was filed as active; also: % of control where 0% means no effect). In outline:
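Cell-based read-out of cAMP via a modified cyclic nucleotide-gated channel and membrane potential dye (535/590 nm) in HEK293 cells expressing PDE4 endogenously. Compounds tested up to 22.9 uM final; 100 uM RO 20-1724 reference.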

In test [22] the target is Cytochrome P450 2C9 (Homo sapiens) (UniProt P11712). The test is described as follows: qHTS Assay for Inhibitors and Substrates of Cytochrome P450 2C9 (AID 883). Also: potency is read from the fitted curve at half-maximal effect; nearly all actives have a fitted effect of over 60% in size. A digest of the protocol:
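10nM CYP2C9 + 100uM Luciferin-H (=KM), 25mM KPO4; cpd 10 min 37C; NADPH regen, 60 min 37C; stop/detect with P450 Glo-Buffer 20 min; luminescence. Norm. to 57uM sulphaphenazole as full inhibition.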

Rap guanine nucleotide exchange factor 3 (Homo sapiens), sequence (O95398 whole entry, looked up): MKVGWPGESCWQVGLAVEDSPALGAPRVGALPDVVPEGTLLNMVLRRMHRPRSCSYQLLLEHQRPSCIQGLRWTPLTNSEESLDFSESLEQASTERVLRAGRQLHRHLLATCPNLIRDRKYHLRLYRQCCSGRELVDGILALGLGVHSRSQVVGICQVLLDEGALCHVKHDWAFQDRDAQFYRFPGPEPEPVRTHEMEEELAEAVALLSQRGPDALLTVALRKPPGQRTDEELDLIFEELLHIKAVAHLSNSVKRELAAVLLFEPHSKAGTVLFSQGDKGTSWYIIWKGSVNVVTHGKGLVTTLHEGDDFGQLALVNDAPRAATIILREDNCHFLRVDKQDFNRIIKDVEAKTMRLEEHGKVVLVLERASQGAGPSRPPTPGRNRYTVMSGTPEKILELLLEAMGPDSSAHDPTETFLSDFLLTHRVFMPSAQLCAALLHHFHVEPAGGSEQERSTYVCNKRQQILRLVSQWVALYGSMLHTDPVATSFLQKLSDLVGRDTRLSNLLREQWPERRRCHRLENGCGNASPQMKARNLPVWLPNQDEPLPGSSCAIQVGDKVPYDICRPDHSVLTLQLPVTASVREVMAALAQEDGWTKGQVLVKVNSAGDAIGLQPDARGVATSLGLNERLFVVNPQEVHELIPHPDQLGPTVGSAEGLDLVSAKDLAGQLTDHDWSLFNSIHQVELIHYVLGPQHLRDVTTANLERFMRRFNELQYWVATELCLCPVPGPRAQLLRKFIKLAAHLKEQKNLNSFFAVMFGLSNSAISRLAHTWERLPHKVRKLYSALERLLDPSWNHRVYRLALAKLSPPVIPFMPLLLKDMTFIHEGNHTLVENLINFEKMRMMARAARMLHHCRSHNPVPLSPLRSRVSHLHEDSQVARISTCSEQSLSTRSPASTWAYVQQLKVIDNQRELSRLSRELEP
Rap guanine nucleotide exchange factor 4 (Homo sapiens), sequence (Q8WZA2 whole entry, looked up): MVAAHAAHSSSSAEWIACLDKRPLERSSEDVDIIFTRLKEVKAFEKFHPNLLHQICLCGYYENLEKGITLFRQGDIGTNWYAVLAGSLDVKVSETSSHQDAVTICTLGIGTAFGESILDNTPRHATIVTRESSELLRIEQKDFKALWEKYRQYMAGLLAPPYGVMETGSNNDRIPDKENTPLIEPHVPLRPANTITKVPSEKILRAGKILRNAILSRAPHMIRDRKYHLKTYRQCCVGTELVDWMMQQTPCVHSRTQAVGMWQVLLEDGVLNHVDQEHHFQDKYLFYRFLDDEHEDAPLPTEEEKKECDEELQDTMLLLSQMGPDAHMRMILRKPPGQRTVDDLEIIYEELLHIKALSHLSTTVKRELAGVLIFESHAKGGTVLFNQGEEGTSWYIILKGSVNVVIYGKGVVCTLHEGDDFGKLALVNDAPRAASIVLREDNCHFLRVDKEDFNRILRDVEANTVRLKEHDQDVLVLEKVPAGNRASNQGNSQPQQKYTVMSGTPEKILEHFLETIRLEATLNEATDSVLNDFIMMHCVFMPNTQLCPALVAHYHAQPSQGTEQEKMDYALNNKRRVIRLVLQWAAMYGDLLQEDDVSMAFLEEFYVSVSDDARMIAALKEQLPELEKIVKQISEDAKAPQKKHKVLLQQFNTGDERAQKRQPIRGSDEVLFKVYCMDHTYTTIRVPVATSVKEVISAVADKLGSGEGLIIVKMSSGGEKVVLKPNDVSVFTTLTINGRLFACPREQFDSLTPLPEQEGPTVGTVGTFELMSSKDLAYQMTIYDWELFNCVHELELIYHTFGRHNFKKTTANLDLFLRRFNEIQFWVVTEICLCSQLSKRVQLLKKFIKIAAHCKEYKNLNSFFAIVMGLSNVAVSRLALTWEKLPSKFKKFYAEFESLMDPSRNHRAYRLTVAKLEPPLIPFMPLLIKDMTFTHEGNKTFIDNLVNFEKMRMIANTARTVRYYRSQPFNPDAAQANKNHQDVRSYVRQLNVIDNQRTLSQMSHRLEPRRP
DNA polymerase eta (Homo sapiens), sequence (Q9Y253 whole entry, looked up): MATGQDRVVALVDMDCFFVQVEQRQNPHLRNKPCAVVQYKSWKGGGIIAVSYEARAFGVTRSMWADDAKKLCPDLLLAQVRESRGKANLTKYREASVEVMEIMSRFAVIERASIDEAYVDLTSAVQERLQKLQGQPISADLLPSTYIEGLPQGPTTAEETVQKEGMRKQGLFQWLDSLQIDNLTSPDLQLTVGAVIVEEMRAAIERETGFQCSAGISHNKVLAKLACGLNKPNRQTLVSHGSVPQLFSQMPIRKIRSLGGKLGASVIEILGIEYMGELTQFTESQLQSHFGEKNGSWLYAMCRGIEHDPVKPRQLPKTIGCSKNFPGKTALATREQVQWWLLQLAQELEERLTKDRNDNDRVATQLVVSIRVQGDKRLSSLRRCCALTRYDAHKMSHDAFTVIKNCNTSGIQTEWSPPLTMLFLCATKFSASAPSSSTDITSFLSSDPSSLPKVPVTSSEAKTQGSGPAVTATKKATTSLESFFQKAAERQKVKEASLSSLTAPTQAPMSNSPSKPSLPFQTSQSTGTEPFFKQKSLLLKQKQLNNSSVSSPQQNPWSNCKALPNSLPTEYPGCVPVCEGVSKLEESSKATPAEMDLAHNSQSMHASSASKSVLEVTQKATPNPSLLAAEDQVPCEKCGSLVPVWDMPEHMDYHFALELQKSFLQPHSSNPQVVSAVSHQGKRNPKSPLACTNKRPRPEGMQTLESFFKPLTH
DNA polymerase kappa (Homo sapiens), sequence (Q9UBT6 whole entry, looked up): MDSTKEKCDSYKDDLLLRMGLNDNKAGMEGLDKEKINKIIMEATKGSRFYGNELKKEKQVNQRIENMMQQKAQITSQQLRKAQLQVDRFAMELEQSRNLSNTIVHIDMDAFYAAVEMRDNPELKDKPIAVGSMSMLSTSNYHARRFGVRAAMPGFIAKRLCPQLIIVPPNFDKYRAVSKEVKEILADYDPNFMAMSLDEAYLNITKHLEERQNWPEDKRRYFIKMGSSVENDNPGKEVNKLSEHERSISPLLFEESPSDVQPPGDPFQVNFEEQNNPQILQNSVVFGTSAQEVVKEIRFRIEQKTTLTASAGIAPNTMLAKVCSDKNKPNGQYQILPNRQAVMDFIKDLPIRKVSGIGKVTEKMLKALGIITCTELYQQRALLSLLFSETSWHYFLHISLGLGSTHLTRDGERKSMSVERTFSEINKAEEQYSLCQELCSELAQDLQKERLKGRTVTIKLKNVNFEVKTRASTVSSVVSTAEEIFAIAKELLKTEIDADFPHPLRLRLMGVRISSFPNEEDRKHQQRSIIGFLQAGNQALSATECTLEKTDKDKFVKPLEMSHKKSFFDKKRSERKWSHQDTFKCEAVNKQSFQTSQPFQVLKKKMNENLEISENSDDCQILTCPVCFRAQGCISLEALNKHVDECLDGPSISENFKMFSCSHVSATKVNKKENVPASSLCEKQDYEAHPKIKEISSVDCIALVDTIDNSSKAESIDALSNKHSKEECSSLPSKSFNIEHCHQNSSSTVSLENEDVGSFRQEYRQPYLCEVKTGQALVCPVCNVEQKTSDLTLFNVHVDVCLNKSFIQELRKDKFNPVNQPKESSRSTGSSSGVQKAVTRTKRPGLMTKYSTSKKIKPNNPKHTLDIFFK
Vitamin D3 receptor (Homo sapiens), sequence (P11473 whole entry, looked up, the tested form may be a part): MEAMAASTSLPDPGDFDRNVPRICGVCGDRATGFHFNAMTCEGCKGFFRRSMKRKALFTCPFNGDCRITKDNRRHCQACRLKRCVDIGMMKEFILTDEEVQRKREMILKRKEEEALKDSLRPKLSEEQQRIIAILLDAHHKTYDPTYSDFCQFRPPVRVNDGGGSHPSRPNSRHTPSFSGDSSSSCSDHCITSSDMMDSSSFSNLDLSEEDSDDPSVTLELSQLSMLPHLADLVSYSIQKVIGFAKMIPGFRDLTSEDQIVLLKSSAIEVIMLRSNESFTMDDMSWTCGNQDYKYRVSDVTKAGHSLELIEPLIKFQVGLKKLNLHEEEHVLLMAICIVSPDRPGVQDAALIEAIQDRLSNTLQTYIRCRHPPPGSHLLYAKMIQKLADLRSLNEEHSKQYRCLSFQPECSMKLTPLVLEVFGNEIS
Lysosomal acid glucosylceramidase (Homo sapiens), sequence (P04062 whole entry, looked up): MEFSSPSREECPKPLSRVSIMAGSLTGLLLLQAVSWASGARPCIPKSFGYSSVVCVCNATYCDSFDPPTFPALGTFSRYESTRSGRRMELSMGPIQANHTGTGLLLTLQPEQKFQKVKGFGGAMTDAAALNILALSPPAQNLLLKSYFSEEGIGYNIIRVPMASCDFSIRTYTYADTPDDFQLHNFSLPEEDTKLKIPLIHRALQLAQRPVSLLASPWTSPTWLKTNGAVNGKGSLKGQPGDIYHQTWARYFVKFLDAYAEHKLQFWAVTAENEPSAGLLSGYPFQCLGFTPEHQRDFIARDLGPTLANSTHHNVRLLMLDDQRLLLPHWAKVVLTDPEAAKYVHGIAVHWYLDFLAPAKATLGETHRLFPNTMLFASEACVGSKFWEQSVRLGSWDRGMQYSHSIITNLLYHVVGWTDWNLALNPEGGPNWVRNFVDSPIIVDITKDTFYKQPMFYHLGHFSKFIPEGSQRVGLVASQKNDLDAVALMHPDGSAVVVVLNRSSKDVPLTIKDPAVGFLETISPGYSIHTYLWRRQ
Cytochrome P450 2C9 (Homo sapiens), sequence (P11712 whole entry, looked up): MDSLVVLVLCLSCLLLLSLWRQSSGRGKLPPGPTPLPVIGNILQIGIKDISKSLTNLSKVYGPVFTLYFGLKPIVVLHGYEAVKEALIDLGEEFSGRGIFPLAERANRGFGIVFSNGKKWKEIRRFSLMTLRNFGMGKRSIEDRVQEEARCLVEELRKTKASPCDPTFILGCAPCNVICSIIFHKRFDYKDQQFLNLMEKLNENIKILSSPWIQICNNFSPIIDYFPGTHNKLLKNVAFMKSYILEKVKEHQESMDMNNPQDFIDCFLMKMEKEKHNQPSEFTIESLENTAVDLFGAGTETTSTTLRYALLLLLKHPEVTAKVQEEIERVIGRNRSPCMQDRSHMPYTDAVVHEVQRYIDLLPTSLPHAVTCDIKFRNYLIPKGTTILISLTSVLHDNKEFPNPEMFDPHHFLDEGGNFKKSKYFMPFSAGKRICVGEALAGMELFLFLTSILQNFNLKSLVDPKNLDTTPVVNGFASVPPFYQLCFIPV

Take `COc1ccc(N2C(=O)/C(=C/c3ccco3)C(=O)NC2=S)cc1`: the compound was called inactive in test [1] and in test [2]. The Potency in [3] was 517 nM (active); in [4], 1.06 µM (active); in [5], 1.52 µM (active); in [6] it was 21.3 µM (active); in [7], 3.41 µM (active); in test [8], 0.67 µM (active). The Potency was 2.39 µM (active) in test [9], 215 nM (active) in test [10] and 6.31 µM (active) in test [11]. The Potency entry in test [12] was “inactive”. Also, the activation in test [13] is 10.2% [at 17.1 µM, percent relative to cAMP agonist control]. In addition, the values for the activity change, negative = inhibition in test [14] and in test [15] were 33.5% [at 12.7 µM] and -2.79% [at 30.8 µM], respectively.

Consider `O=C1NC(=O)N(Cc2ccco2)C(=O)/C1=C\c1ccc(-c2ccc(F)cc2)o1`, for which the Potency in [8] was 42.3 µM (active); in [9], 47.8 µM (active); in [11], 22.4 µM (active). Also, in [12], the Potency entry is “inactive”. Further, the activation in [13] was -0.903% [at 17.1 µM, percent relative to cAMP agonist control]; in test [16], 11.1% [at 30.8 µM]. Further, the results for the activity change, negative = inhibition in test [14] and in test [15] were -6.14% [at 12.7 µM] and -21.9% [at 30.8 µM], respectively.

Turning to `CC(C)c1ccc(C(c2c(O)c3ccccc3oc2=O)c2c(O)c3ccccc3oc2=O)cc1`, the Potency in test [17] was over 11.4 µM; in test [19], over 9.22 µM; in [22] it was 3.16 µM (active); in test [11] it was 15.1 µM (active). Also, the call in [18] and in [15] was inactive. Also, the activity change, negative = inhibition in test [20] was -6.98% [at 11.4 µM]. Further, the Potency entry in test [21], in test [12], in test [13], in test [14] and in test [16] was “inactive” throughout.
